GRK2 aptamer HTS: compounds blocking aptamer binding on GRK2 – biochemical, human GRK2, bead flow cytometry, HTS, primary screen; FAM-aptamer displacement from GRK2; inhibition of aptamer binding, % at 10 µM; 330,000 compounds, 0.59% hits;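 active means inhibition of aptamer binding above 40%, roughly 3 SD of noise, on plates passing a quality check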;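 further: median bead fluorescence of bound FAM aptamer so fluorescent compounds give negative values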
Neddylation inh: inhibitors of cullin neddylation, primary screen, biochemical, TR-FRET, uHTS, NAE and Ubc12 | NEDD8-conjugating enzyme Ubc12 (Homo sapiens) + NEDD8-activating enzyme E1 regulatory … | inhibition, % at 25 µM | 360,000 compounds, 0.58% hits | AID 651699, 2012; in the data active means inhibition above about 36%
HDAC3 inhib: HDAC3 deacetylase inhibitors, primary screen, biochemical, fluorescence, cell-free homogeneous | AID 2718, 2010 | 320,000 compounds, 0.15% hits | Histone deacetylase 3 (Homo sapiens), O15379 | recombinant HDAC3, fluorogenic peptide/trypsin coupled | inhibition, % at 8.3 µM; in the data active means inhibition above about 26%, passing the limit was not always enough; inconclusive means no clear call, values can overlap the other calls
Target sequence (O15379 whole entry, looked up): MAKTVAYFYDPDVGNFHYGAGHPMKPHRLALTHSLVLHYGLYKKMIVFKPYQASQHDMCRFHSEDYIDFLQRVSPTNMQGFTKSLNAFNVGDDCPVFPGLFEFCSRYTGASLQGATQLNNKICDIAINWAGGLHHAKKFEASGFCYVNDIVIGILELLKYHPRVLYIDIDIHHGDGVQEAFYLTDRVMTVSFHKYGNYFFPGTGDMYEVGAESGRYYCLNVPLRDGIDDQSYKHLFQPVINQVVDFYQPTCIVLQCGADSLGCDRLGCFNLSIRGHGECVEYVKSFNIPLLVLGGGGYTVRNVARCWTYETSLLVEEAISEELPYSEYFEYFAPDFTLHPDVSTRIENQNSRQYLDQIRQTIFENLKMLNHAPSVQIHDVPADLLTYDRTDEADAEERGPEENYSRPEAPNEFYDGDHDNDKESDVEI
H9c2 protect: cardioprotection against H2O2-induced cell death, primary screen, uHTS, H9c2 cells, ATPLite luminescence | H9c2 cardiomyocytes, H2O2 injury protection, 2 h | protection from H2O2 cell death, % at 20 µM | 360,000 compounds, 0.63% hits;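 active means compounds giving at least 50% protection of heart cells from peroxide-induced death in the single-dose screen, raw or plate-pattern-corrected value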;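 further: 0% = DMSO wells with peroxide and 100% = DMSO wells without peroxide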
Neddyl conf: blockade of NEDD8 conjugation to cullin – biochemical, TR-FRET, single concentration, confirmation. TR-FRET cullin neddylation biochemical assay. 1,800 compounds, 13% hits. shares compounds with Neddylation inh. calls only at 25 µM. AID 652217, 2013; in the data active means inhibition above about 40%;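 further: neddylation substrate is the cullin 1 ring ligase complex with SKP2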
Starred values were filed as active, the others as inactive. Compounds with a hit are over-represented: about 1.8% of the library has one in this group of screens.

`CCCNC(=O)c1cc(C2CCCCN2C(=O)c2ccc3c(c2)CCO3)on1` (stereo unspecified) gave Neddylation inh -4 and H9c2 protect 1.
`O=C(Oc1ccc(=O)n(-c2ccccc2)n1)c1cccc(Cl)c1` gave GRK2 aptamer HTS 0, Neddylation inh -16, HDAC3 inhib 44* and H9c2 protect 45.
Screening CN(C)c1cccc(C(=O)OCC(=O)Nc2ccccc2-c2ccccc2)c1 returned GRK2 aptamer HTS 0, Neddylation inh 40*, H9c2 protect -15 and Neddyl conf inactive.
For COCc1[nH]c(=S)[nH]c(=O)c1C the results were GRK2 aptamer HTS 0, Neddylation inh 0, HDAC3 inhib 0 and H9c2 protect 8.
`CC1CCC(NC(=O)c2ccc(NC(=O)CC3SC(N4CCCC4)=NC3=O)cc2)CC1` (stereo unspecified) gave GRK2 aptamer HTS 0, Neddylation inh 18, HDAC3 inhib 1 and H9c2 protect -5.
`CCCCCCC(=O)N(O)C1CC(=O)N(c2ccc(F)cc2)C1=O` (stereo unspecified) gave GRK2 aptamer HTS 0, Neddylation inh -3, HDAC3 inhib 79* and H9c2 protect -22.
Screening COc1ccc(Cl)cc1NC(=O)c1nnn(CC(=O)Nc2ccc(C)c(C)c2)c1N returned GRK2 aptamer HTS 0, Neddylation inh 44*, HDAC3 inhib -12, H9c2 protect 9 and Neddyl conf inactive.
O=C(CN1c2cccc3cccc(c23)S1(=O)=O)N1CCCCC1 was read as GRK2 aptamer HTS 5, Neddylation inh 42*, HDAC3 inhib -8, H9c2 protect -3 and Neddyl conf active.
For CCn1c(/C=C/c2ccc(O)c(O)c2)nc2ccccc2c1=O the results were GRK2 aptamer HTS 0, Neddylation inh 7, HDAC3 inhib 3 and H9c2 protect 70*.
For COc1cccc2[nH]c3c(N4CCCCC4)ncnc3c12 the results were GRK2 aptamer HTS 0, Neddylation inh 45*, HDAC3 inhib 3 and H9c2 protect -3.
CC(=O)c1ccc(C(=O)Nc2ccc3c(c2)C(=O)NC3=O)cc1 was read as GRK2 aptamer HTS 10, Neddylation inh 45*, HDAC3 inhib 0, H9c2 protect 19 and Neddyl conf inactive.
For Cc1ccc(OCC(=O)O)c(O)c1 the results were Neddylation inh -4 and H9c2 protect 1.
Screening O=C(COc1ccc2c3c(c(=O)oc2c1)CCCC3)NCCN1CCOCC1 returned GRK2 aptamer HTS 0, Neddylation inh 52*, HDAC3 inhib -20, H9c2 protect -2 and Neddyl conf inactive.
`COc1ccc(CSCC(=O)N/N=C/c2ccccc2O)cc1` gave GRK2 aptamer HTS 0, Neddylation inh 39*, HDAC3 inhib -5, H9c2 protect 42 and Neddyl conf inactive.
COc1cc2c(cc1OC)-c1cc(NC3CCCC3)nc(=O)n1CC2 was read as GRK2 aptamer HTS 3, Neddylation inh 41*, HDAC3 inhib 0, H9c2 protect 4 and Neddyl conf inactive.
O=C(N/N=C/c1c[nH]c2ccccc12)c1cc(Cl)ccc1O was read as GRK2 aptamer HTS 0, Neddylation inh 50*, HDAC3 inhib -3, H9c2 protect 3 and Neddyl conf inactive.
Screening CCOc1ccccc1NC(=O)c1cc(-c2cc(OC)c(OC)c(OC)c2)nc2ccccc12 returned GRK2 aptamer HTS 4, Neddylation inh 31, HDAC3 inhib -10 and H9c2 protect 44.
COc1ccccc1-n1c(=S)[nH]c2c(sc(=S)n2-c2ccccc2C)c1=O was read as GRK2 aptamer HTS 0, Neddylation inh 0, HDAC3 inhib 2 and H9c2 protect -4.
COc1ccc(S(=O)(=O)N(Cc2ccccc2)Cc2nc3ccccc3c(=O)[nH]2)cc1 was read as GRK2 aptamer HTS 0, Neddylation inh -14, HDAC3 inhib -2 and H9c2 protect 13.
Cc1nc2c(C#N)cnn2c2c1CCN2CC1CCCO1 (stereo unspecified) was read as GRK2 aptamer HTS 0, Neddylation inh 43*, HDAC3 inhib -13, H9c2 protect 7 and Neddyl conf inactive.
`COc1ccc(CCNC(=O)c2cc3c(=O)n4cccc(C)c4nc3n(CC3CCCO3)c2=N)cc1` (stereo unspecified) gave GRK2 aptamer HTS 0, Neddylation inh 44*, HDAC3 inhib -2, H9c2 protect 40 and Neddyl conf inactive.
For c1csc(-c2nc3nc4ccccc4nc3n2Cc2ccc3c(c2)OCO3)c1 the results were GRK2 aptamer HTS 5, Neddylation inh 37*, HDAC3 inhib 3, H9c2 protect 12 and Neddyl conf inactive.
`O=C(c1ccccc1)N(CCO)Cc1cc2cc3c(cc2[nH]c1=O)OCCO3` gave GRK2 aptamer HTS 0, Neddylation inh 42*, HDAC3 inhib -1, H9c2 protect -5 and Neddyl conf inactive.
`CCN(C(=O)CSc1nnc(Cc2cccc3ccccc23)n1N)C1CCS(=O)(=O)C1` (stereo unspecified) gave GRK2 aptamer HTS 0, Neddylation inh -5, HDAC3 inhib 0 and H9c2 protect -14.
COc1ccc(C)cc1N(C(=O)c1snc(C(N)=O)c1N)C(C(=O)NC1CCCCC1)c1ccc(C)o1 (stereo unspecified) was read as Neddylation inh 44* and H9c2 protect -9.
Cn1ccnc1C(OC(=O)c1ccc(Cl)cc1)C(F)(F)F (stereo unspecified) was read as GRK2 aptamer HTS 0, Neddylation inh 0, HDAC3 inhib -3 and H9c2 protect 0.
For C[C@H](CO)N1C[C@H](C)[C@@H](CN(C)C(=O)Nc2ccc(C(F)(F)F)cc2)Oc2ccc(NC(=O)Nc3ccc(C(F)(F)F)cc3)cc2C1=O the results were GRK2 aptamer HTS 0, Neddylation inh -6, HDAC3 inhib 35* and H9c2 protect 0.
For CC(=O)COc1ccc2c3c(c(=O)oc2c1)CCCC3 the results were GRK2 aptamer HTS 0, HDAC3 inhib -23 and H9c2 protect -2.
For COc1ccc(-c2ccc(SCC(=O)Nc3nccs3)nn2)cc1OC the results were GRK2 aptamer HTS 0, Neddylation inh -12, HDAC3 inhib -1 and H9c2 protect 1.
Cc1cc(C(=O)N2CCN(c3ccc(C(F)(F)F)cn3)CC2)c(C)o1 was read as GRK2 aptamer HTS 0, Neddylation inh 26 and H9c2 protect -3.
Cc1ccn2c(=O)c(C(=O)NC3CCCCC3C)c(O)nc2c1 (stereo unspecified) was read as GRK2 aptamer HTS 3, Neddylation inh 44*, HDAC3 inhib -6, H9c2 protect 1 and Neddyl conf inactive.

Bioassay records deposited in PubChem by several laboratories.
